Bioassay records as filed in PubChem BioAssay.
G6PDH counter = L. mesenteroides G6PDH inhibitors, counter-screen for G6PDH-coupled screening assays, biochemical, Leuconostoc mesenteroides enzyme | glucose-6-phosphate dehydrogenase [Leuconostoc mesenteroides] | Purified L. mesenteroides G6PDH, diaphorase/resazurin coupled fluorescence, 45 min | inhibition, % at 5 µM | actives 0.12% (n = 200,000) | AID 1020, 2008; in the data active = inhibition above about 50%
p97 ATPase inh = inhibitors of human p97 ATPase, primary screen, biochemical; Transitional endoplasmic reticulum ATPase (Homo sapiens), P55072; recombinant p97 ATPase, Kinase-Glo ATP luminescence, 3 h; inhibition, % at 8 µM; actives 0.42% (n = 220,000); in the data active = inhibition above about 15%;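 also: 0% = DMSO vehicle and 100% = wells lacking enzyme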
Target sequence (P55072 whole entry, looked up): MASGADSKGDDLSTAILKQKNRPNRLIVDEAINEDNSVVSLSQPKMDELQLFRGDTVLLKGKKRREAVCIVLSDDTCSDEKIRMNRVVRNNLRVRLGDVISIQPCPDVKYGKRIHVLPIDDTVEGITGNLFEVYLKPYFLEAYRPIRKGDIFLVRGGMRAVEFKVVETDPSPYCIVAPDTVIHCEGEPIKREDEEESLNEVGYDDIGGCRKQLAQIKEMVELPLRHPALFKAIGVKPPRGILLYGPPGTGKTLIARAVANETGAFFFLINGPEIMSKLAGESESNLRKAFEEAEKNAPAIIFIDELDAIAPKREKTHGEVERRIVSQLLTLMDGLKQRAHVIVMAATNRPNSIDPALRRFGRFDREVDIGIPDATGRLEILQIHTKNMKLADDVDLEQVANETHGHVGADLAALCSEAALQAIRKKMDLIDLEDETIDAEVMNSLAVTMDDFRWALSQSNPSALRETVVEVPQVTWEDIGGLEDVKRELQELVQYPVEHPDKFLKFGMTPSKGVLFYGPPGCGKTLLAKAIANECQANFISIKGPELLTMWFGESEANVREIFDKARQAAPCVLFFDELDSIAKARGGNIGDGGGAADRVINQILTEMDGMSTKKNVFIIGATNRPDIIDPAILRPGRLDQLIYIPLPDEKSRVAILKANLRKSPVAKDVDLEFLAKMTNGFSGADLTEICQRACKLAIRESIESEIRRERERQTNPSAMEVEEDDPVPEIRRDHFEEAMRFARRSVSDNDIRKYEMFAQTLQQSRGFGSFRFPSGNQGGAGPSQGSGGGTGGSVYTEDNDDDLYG
PfM18AAP inh = PfM18AAP inhibitors, malaria aminopeptidase, primary screen, biochemical, QFRET, recombinant enzyme; H-Glu-NHMec fluorogenic cleavage; actives 1.2% (n = 290,000); M18 aspartyl aminopeptidase (Plasmodium falciparum 3D7); inhibition, % at 7.35 µM;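 active = inhibition above the campaign mean inhibition over all tested compounds plus 3 SD, cut at about 28% in these data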;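 also: 0% = plate median of test compound wells and 100% = 2 mM ZnCl2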
SUMO HTRF inh = inhibitors of in vitro SUMOylation cascade, primary screen, biochemical, HTRF, uHTS | SUMO-conjugating enzyme UBC9 (Homo sapiens), P63279 | HTRF SUMOylation assay, SAE1/SAE2 + UBC9 | inhibition, % at 35 µM | actives 0.36% (n = 290,000) | AID 2006, 2009; in the data active = inhibition above about 50%, passing the limit was not always enough
HDAC3 inh = HDAC3 deacetylase inhibitors, primary screen, biochemical, fluorescence, cell-free homogeneous; actives 0.15% (n = 320,000); inhibition, % at 8.3 µM; Histone deacetylase 3 (Homo sapiens), O15379; recombinant HDAC3, fluorogenic peptide/trypsin coupled; AID 2718, 2010; in the data active = inhibition above about 26%, passing the limit was not always enough
PHOSPHO1 inh = PubChem AID 1565; recombinant PHOSPHO1, absorbance phosphatase assay; inhibition, % at 13.3 µM; actives 1.1% (n = 290,000); in the data active = inhibition above about 60%
Starred values were filed as active, the others as inactive; . = no result given. The list is not random: actives were taken first. Their share in the collection is about 2.5%.

SMILES	G6PDH counter	p97 ATPase inh	PfM18AAP inh	SUMO HTRF inh	HDAC3 inh	PHOSPHO1 inh
CCCCN1CNC(=S)N(c2cc(C)ccc2C)C1	2	-4	1	0	-5	61*
O=C(O)CCSCC(=O)c1ccc2c(c1)OCCO2	5	-1	4	10	-4	78*
CCOc1cccc2sc(NC(=O)CC)nc12	0	3	6	1	0	-12
C=CCNC(=O)c1cc(-c2ccncc2)nc2c(C)cc(C)cc12	.	.	-2	29	-47	48
O=C1CCCc2cc3c(cc21)CC1(C3)Cc2cc3c(cc2C1)C(=O)CCC3	.	2	-2	82*	9	25
Cc1ccc(C(=O)OCC(=O)c2ccc(S(=O)(=O)N3CCCCC3)cc2)o1	.	.	.	.	10	.
O=C(CCCCn1c(=O)[nH]c2ccccc2c1=O)NC1CCN(Cc2ccccc2)CC1	7	4	-1	-15	-16	63*
O=C1CSC(=Nc2ccccc2)N1Cc1ccccc1	-6	-2	-14	3	1	-8
COc1cccc(/C=N/n2c(COc3ccccc3)n[nH]c2=S)c1O	.	.	23	-8	-1	5
Cc1cc(C)cc(N2C(=O)CC(Sc3ncn[nH]3)C2=O)c1 (configuration not stated)	19	5	27	6	29*	32
CCOC(=O)CCCc1sc(N)nc1-c1[nH]c(=O)[nH]c1C	10	-5	21	6	3	88*
CCCCN(C(=O)c1ccc(S(=O)(=O)N2CCC(C)CC2)cc1)C1CCS(=O)(=O)C1 (configuration not stated)	.	.	.	.	0	.
O=[N+]([O-])c1ccc2c(c1)N([O-])C1(CCCCC1)[N+]2=O	.	6	9	54*	.	8
O=C(NCCCN1CCOCC1)c1sc2cc(Cl)ccc2c1Cl	-2	-1	6	-3	-3	28
S=c1c2c(nc3nc[nH]n13)CCC2	.	12	-41	13	.	93*
CC(=O)Nc1ccc(NC(=O)C(C)OC(=O)/C=C/c2ccc3c(c2)OCO3)cc1 (configuration not stated)	.	.	.	.	-1	.
Cc1ccc(NC(=S)NNC(=O)Nc2ccccc2)cc1	17	0	42*	2	-1	-86
COc1cc(C(=S)N(C)C)ccc1O	24	4	9	-1	4	69*
COc1ccccc1CC(=O)Nc1ncc(C)s1	.	.	1	2	2	.
O=C(NCCS(=O)(=O)c1ccc(Br)cc1)c1ccc(Cl)cc1Cl	.	.	1	4	-2	43
CCOC(=O)c1cc(=O)n2nc(-c3ccc(C)cc3)nc2s1	3	8	-6	17	0	75*
COc1ccccc1NC(=O)C(C)OC(=O)/C(=C/c1ccccc1)NC(C)=O (configuration not stated)	.	.	.	.	-2	.
COc1ccc(COc2cc(-c3cccc(OC)c3)nc3ccc(NC(=O)c4ccc(OC)cc4)cc23)cc1	13	7	0	3	8	67*
Cn1cccc1C(=O)OCC(=O)N1CCN(c2ccccc2)CC1	.	.	.	.	-9	.
Cc1ccc(N(CCC#N)C(=O)COC(=O)c2ccccn2)cc1	.	.	-6	14	-12	23
SMILES	G6PDH counter	p97 ATPase inh	PfM18AAP inh	SUMO HTRF inh	HDAC3 inh	PHOSPHO1 inh
Cc1cccc(C)c1OCc1nnc(SCC(=O)Nc2nccs2)o1	6	7	28*	-6	-5	19
c1cc2c3c(cccc3c1)C(N1CCN(C3=Nc4cccc5cccc3c45)CC1)=N2	.	5	-3	.	.	.
CC(C)CC(=O)n1sc(NC(=O)c2ccccc2)nc1=O	-4	2	6	13	12	18
CS(=O)(=O)Nn1cnc2ccccc2c1=O	6	2	7	0	1	-8
O=C(Nc1ccc(Cl)cc1)c1cccc(S(=O)(=O)Nc2ccccn2)c1	.	.	-4	3	3	18
COc1ccc(S(=O)NC2CCCCC2)c(OC)c1C (configuration not stated)	7	2	2	14	-7	87*
Fc1ccc(-n2c(-c3ccc4ccccc4n3)n[nH]c2=S)cc1	6	8	1	11	1	60*
Cc1cc(C)cc(-n2ncc3c2CCCC3NC(=O)CCN2Cc3ccccc3C2=O)c1 (configuration not stated)	.	.	-5	-2	-3	3
COc1cc2c(C(=O)N3CCN(c4ccccc4F)CC3)cn(C)c(=O)c2cc1OC	3	0	-17	11	44*	-8
C=C1c2ccccc2NC(=S)N1Cc1ccc2c(c1)OCO2	7	-1	32*	4	6	22
Cc1cc(C)n2nc3nc4c(cc3c2n1)CCCC4	0	9	0	36	-221	98*
O=C(O)[C@@H]1[C@H]2C[C@H]3c4[nH]c5ccccc5c4CCN3C[C@@H]2CC[C@@H]1O	.	.	.	.	-4	.
O=C(NCc1ccccc1Cl)c1ccc(Cn2cc(C(F)(F)F)ccc2=O)cc1	5	2	-1	18	-2	65*
CN1CCN(C(=O)c2cc(Cl)ccc2NC(=O)c2ccc(Cl)cc2Cl)CC1	.	.	0	4	-7	38
COc1ccc(-c2nnc(SCc3csc(N)n3)n2C)cc1	10	0	1	9	3	73*
CCOC(=O)CNC(=O)CSc1nnc(-c2ccco2)n1Cc1ccco1	6	2	8	6	2	92*
CC(OC(=O)CCC1CCCC1)C(=O)Nc1ccccc1[N+](=O)[O-] (configuration not stated)	.	.	.	.	6	.
COCc1cc(C)n(CC(=O)Nc2ccc3c(c2)OCO3)c(=O)c1C#N	.	.	-2	.	0	18
CCN(CC(=O)NCc1cccs1)CC(=O)Nc1ccccc1C	.	.	.	.	-3	.
O=C(O)C1Nc2c(O)cc(Cl)c([N+](=O)[O-])c2C2C=CCC12 (configuration not stated)	12	54*	14	99*	.	-45
CC(C)(CO)CNC(=O)CCc1nnc(C2(c3ccc(Cl)cc3)CCC2)o1	5	-3	-2	2	1	48
